Consider 19 sequences from the supplement of paper PMC10681739.

In one assay the target is T1, ETS1 (UniProt P14921).
T1 sequence: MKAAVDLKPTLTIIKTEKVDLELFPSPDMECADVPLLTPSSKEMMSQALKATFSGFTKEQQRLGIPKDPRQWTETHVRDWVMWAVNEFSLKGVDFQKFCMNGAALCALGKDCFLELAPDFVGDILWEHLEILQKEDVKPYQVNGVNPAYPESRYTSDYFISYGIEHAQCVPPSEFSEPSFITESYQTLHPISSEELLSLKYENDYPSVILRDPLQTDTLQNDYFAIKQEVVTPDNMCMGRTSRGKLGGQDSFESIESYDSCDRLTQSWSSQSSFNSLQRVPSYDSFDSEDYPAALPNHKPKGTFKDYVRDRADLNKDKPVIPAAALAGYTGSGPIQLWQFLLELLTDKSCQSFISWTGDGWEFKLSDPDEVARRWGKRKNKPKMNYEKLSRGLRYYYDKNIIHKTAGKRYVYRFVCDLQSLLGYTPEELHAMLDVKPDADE
The assay can be described thus: ETS1 binding intensity (PBM fluorescence), ETS1 alone (arbitrary fluorescence units); higher = stronger binding. The note with it: ETS1 concentration 1 nM; RUNX1 concentration 0 nM.

Another assay deals with RUNX1 (UniProt Q01196). The assay can be described thus: RUNX1 binding intensity (PBM fluorescence), RUNX1 alone (arbitrary fluorescence units); higher = stronger binding. The note with it: RUNX1 concentration 2 nM; ETS1 concentration 0 nM. The method, then: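 Cooperative gcPBM on 36-bp genomic probes with neighbouring ETS1 and RUNX1 sites. Recombinant human RUNX1 (2 nM) was incubated alone or with ETS1 (25 nM) and detected with anti-RUNX1 antibody plus Alexa488 secondary. Values are medians over 4 replicate spots; the RUNX1+ETS1 data were normalised to the RUNX1-only data. The probes sit in constant array flanks that are not printed.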
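For RUNX1 binding intensity (PBM fluorescence), RUNX1 alone in this document: Full-length recombinant human RUNX1 bound to double-stranded 36-bp genomic probes on a high-density microarray, scored as Alexa488 fluorescence per spot via anti-RUNX1 antibody, median of four replicate spots.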

RUNX1, sequence (Q01196 whole entry): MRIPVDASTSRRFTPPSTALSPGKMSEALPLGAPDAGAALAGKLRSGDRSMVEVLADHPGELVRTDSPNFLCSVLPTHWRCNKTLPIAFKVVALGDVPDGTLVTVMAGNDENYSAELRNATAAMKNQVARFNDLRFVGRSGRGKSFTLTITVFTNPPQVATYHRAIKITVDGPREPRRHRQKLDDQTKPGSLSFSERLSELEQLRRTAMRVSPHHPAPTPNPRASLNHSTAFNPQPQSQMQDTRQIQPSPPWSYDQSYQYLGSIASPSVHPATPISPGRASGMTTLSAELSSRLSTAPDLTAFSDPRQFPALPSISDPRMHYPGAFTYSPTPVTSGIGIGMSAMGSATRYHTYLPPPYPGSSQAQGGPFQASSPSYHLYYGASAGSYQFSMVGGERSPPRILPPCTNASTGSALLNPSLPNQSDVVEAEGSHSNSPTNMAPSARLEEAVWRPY

In turn, CTTCTCGCGGAAGCGGCACAAGCCGCAGTACAGCGC had an ETS1 binding intensity with ETS1 of 301.

For the sequence CCAGCTACACAGGATGCTGCGGTGGGCGGAATGCTC, the ETS1 binding intensity in the assay with ETS1 is 2160. The sequence also returned an RUNX1 binding intensity with RUNX1 of 801. For CCTGCCTGAGGCAGGAAGCCGCAGCTGAGGGACGGC, the ETS1 binding intensity with ETS1 was 2980. In addition, the RUNX1 binding intensity with RUNX1 stood at 761. The like results for AACTTAGCTTCCGGGAAGAAGGCGAGCGGTGGGAGG were, in that order, 780 and 735. ATCTTTTGATGAGGATGTGGTTTCCAGGCAGGTGCT registered an ETS1 binding intensity in the assay with ETS1 of 836. Also, the RUNX1 binding intensity with RUNX1 came out at 902. CAAGGCACCAACGGATGTGGTATCTGGTGAGGGCTT came in with an ETS1 binding intensity in the assay with ETS1 of 2150. The RUNX1 binding intensity in the assay with RUNX1 was determined as 846. Turning to ATAGTCACCGTTCCGGCCCTCCTCCACCGCACTTCT, the ETS1 binding intensity with ETS1 amounted to 445.

For GAGGAACCCAAAGTAGGATGTGGTTTTGCAATTGGA, the ETS1 binding intensity in the assay with ETS1 was 757. In the assay with RUNX1, this sequence came in with an RUNX1 binding intensity of 1020. TCCCACTGCGACGGAAGCACAGCGGTTAAGATTGCA gave an ETS1 binding intensity in the assay with ETS1 of 821. For the same sequence, the RUNX1 binding intensity with RUNX1 turned out to be 792. The sequence GCTCTGGGTCACACAGGATGTGGTTTTTGAAGTTTG registered an ETS1 binding intensity with ETS1 of 8060. Besides, the RUNX1 binding intensity in the assay with RUNX1 stood at 1210.

TAAACCCTGCTTCCTGTCCCTGCGCCCCACAAGGAG yielded an ETS1 binding intensity with ETS1 of 1290. For AGCTGCATTTCCGGGCAGGCAATGAAACCACAGAGT, the ETS1 binding intensity in the assay with ETS1 is 1100. Further, in the assay with RUNX1, the RUNX1 binding intensity amounted to 918. Sequence CAACTTCCGGGGCCGGTTGCCTGGCAACCGCAGGAG yielded an ETS1 binding intensity with ETS1 of 812. This sequence registered an RUNX1 binding intensity in the assay with RUNX1 of 965.

In the assay with ETS1, CCGGGCCTCCAGACGGAACTGTGGGCGAGGGGAGGG gave an ETS1 binding intensity of 470.

In the assay with ETS1, GCCCCGGAAGCTCCTTAAGGAGGACCGTGTGGGTTT yielded an ETS1 binding intensity of 605. This sequence also registered an RUNX1 binding intensity with RUNX1 of 746. The like results for TGGGGGATGGCAGCAGGATGTGGTTATCTCAGAAAG were, in that order, 3330 and 814.

Sequence TGGAGAGCACAGGAAGTGGCCCACAGCCCAGGCCAA showed an ETS1 binding intensity with ETS1 of 5790. Moreover, the RUNX1 binding intensity in the assay with RUNX1 stood at 766. GCTTTGCAGTTTCCTCTATGGAACACCACACACAGT showed an ETS1 binding intensity in the assay with ETS1 of 621. In the assay with ETS1, GGCAAACAGGAAACACTCCCAGGGCTGTGGGCTCCT registered an ETS1 binding intensity of 1550. Besides, the RUNX1 binding intensity with RUNX1 came out at 727.
